# Laboratory results reported in paper PMC7862700, “An all-to-all approach to the identification of sequence-specific readers for epigenetic DNA modifications on cytosine”.
# Assays:
# Assay in all cases: DAPPL (digital affinity profiling via proximity ligation, sequencing); 10 mM Tris-HCl pH 7.5, 50 mM NaCl, 1 mM DTT, 4% glycerol, room temperature, 30 min; GST-TFs on glutathione beads, 16-mer random dsDNA library, 0.1% formaldehyde crosslink after washing; high values mean tight binding
# FEV = biological target: T1, FEV (Homo sapiens, UniProt Q99581 1-238); details: protein: recombinant; tags: N-terminal GST; dsDNA, one strand shown
# T1 sequence: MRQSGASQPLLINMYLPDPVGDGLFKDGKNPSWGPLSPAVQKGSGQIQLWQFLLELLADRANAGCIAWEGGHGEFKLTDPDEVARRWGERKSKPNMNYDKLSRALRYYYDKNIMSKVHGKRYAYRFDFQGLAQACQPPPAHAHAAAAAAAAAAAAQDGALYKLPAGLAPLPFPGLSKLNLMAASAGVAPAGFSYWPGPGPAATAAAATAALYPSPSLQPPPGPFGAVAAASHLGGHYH
# Outline: (§1)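 Human transcription factors carrying a GST fusion were produced in yeast, bound to glutathione beads, tagged with DNA barcodes and pooled together with a tag-only sample. Each pool was held with 200 nmole of a random double-stranded 16-mer DNA library in Tris/NaCl/DTT/glycerol buffer for 30 min at room temperature, then washed, crosslinked in 0.1% formaldehyde, proximity-ligated with BsaI/T4 ligase (1 h, 37 °C), PCR-amplified and sequenced on an Illumina NextSeq500. Binding signal is the read frequency of each hexamer for a given factor divided by its frequency in the tag-only sample.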
# ETV5 = ETV5 (Homo sapiens, UniProt P41161 1-510); details: protein: recombinant; tags: N-terminal GST; dsDNA, one strand shown
# Outline: as §1
# HSF1 = HSF1 (Homo sapiens, UniProt Q00613 1-529); details: protein: recombinant; tags: N-terminal GST; chain copies: 3; dsDNA, one strand shown
# Outline: as §1
# SPIC = biological target: T2, SPIC (Homo sapiens, UniProt Q8N5J4 1-248); details: protein: recombinant; tags: N-terminal GST; dsDNA, one strand shown
# T2 sequence: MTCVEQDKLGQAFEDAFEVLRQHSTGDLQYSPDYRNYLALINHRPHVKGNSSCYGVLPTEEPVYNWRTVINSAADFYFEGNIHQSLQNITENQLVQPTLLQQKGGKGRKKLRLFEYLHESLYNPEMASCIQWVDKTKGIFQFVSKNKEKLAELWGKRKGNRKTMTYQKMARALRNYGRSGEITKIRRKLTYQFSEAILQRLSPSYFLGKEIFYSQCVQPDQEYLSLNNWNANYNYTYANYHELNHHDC
# Outline: as §1
# ELF4 = ELF4 (Homo sapiens, UniProt Q99607 1-663); details: protein: recombinant; tags: N-terminal GST; dsDNA, one strand shown
# Outline: as §1
# ELK4 = biological target: T3, ELK4 (Homo sapiens, UniProt P28324-2 1-405); details: protein: recombinant; tags: N-terminal GST; dsDNA, one strand shown
# T3 sequence: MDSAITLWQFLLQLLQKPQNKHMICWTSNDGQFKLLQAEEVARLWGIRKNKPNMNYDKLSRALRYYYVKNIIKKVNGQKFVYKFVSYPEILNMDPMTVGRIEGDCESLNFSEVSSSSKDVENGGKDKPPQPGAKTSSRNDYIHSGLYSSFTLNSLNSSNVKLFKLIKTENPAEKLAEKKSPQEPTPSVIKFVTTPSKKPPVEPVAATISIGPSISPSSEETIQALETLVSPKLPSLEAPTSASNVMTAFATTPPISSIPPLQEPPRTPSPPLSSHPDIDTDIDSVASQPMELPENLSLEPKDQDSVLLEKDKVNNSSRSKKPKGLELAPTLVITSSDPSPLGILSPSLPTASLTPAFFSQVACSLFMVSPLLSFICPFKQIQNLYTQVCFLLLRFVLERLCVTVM
# Outline: as §1
# ETV2 = biological target: T4, ETV2 (Homo sapiens, UniProt O00321 1-342); details: protein: recombinant; tags: N-terminal GST; dsDNA, one strand shown
# T4 sequence: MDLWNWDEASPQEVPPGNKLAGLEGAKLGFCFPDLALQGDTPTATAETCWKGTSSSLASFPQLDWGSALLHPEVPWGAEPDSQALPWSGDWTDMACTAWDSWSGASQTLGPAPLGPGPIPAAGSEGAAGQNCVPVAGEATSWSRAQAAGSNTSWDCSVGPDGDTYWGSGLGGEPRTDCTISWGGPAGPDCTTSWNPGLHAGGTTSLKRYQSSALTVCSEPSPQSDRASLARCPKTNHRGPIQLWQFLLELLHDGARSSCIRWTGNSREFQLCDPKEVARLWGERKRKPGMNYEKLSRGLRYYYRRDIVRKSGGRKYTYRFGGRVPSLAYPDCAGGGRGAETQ
# Outline: as §1
# ELF3 = biological target: T5, ELF3 (Homo sapiens, UniProt P78545 1-371); details: protein: recombinant; tags: N-terminal GST; dsDNA, one strand shown
# T5 sequence: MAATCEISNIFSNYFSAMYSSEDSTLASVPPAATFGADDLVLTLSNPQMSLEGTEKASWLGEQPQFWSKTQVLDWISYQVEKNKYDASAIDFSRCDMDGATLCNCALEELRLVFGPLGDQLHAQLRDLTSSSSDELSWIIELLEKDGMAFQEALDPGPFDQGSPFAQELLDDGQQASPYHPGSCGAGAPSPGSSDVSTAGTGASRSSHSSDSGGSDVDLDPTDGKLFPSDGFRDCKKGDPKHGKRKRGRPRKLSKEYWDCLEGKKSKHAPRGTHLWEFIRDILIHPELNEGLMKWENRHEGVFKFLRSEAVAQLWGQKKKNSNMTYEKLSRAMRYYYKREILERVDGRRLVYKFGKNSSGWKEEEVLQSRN
# Outline: as §1
# CRX = CRX (Homo sapiens, UniProt O43186 1-299); details: protein: recombinant; tags: N-terminal GST; dsDNA, one strand shown
# Outline: as §1
# ETV1 = ETV1 (Homo sapiens, UniProt P50549 1-477); details: protein: recombinant; tags: N-terminal GST; dsDNA, one strand shown
# Outline: as §1
# ERF = biological target: T6, ERF (Homo sapiens, UniProt P50548 1-548); details: protein: recombinant; tags: N-terminal GST; dsDNA, one strand shown
# T6 sequence: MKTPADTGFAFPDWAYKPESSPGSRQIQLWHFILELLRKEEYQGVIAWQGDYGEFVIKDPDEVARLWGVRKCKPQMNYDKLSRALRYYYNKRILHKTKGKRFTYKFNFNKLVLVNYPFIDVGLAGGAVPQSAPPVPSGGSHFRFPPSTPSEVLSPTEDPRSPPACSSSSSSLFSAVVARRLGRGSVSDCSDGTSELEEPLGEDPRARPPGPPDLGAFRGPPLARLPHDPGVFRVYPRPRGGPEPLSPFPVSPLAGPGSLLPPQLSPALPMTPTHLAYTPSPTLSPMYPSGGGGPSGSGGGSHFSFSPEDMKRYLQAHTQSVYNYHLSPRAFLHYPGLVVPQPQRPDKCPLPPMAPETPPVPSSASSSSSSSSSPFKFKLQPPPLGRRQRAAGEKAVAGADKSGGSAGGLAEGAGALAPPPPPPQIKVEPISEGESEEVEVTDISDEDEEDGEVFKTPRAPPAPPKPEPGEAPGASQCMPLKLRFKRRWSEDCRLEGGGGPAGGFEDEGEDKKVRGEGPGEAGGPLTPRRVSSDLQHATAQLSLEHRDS
# Outline: as §1
# ETV3L = biological target: T7, ETV3L (Homo sapiens, UniProt Q6ZN32 1-361); details: protein: recombinant; tags: N-terminal GST; dsDNA, one strand shown
# T7 sequence: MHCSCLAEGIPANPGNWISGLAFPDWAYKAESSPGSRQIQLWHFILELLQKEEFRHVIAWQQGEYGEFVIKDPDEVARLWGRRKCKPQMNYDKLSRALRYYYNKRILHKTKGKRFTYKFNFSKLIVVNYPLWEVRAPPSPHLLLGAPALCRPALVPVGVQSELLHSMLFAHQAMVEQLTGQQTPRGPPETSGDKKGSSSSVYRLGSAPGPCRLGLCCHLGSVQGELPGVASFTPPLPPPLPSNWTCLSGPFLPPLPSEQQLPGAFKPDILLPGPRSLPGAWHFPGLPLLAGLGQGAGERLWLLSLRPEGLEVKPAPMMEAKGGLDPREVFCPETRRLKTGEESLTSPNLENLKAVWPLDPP
# Outline: as §1
# ETS2 = biological target: T8, ETS2 (Homo sapiens, UniProt P15036 1-469); details: protein: recombinant; tags: N-terminal GST; dsDNA, one strand shown
# T8 sequence: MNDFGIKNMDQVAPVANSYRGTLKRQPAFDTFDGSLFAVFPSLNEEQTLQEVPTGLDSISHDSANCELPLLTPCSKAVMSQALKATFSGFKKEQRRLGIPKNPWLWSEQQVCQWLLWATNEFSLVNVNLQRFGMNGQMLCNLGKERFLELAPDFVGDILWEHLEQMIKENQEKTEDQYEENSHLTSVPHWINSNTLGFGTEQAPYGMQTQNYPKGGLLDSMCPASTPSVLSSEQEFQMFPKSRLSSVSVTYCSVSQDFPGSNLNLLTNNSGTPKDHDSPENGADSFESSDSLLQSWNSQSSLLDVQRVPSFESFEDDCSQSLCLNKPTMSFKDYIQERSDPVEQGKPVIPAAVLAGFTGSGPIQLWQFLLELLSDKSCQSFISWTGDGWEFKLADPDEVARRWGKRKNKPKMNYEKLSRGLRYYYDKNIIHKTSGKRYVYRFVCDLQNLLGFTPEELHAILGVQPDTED
# Outline: as §1
# SPDEF = biological target: T9, SPDEF (Homo sapiens, UniProt O95238 1-335); details: protein: recombinant; tags: N-terminal GST; dsDNA, one strand shown
# T9 sequence: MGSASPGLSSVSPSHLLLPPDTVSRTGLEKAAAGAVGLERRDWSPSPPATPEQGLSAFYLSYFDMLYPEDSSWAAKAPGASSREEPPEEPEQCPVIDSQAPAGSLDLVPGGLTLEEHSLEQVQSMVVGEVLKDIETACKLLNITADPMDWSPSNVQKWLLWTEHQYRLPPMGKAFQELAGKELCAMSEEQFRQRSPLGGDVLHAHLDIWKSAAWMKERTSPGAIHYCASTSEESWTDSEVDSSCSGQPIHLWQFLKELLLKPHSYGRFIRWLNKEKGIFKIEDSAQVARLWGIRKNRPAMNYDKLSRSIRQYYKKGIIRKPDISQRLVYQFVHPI
# Outline: as §1
# ETV7 = biological target: T10, ETV7 (Homo sapiens, UniProt Q9Y603 1-341); details: protein: recombinant; tags: N-terminal GST; dsDNA, one strand shown
# T10 sequence: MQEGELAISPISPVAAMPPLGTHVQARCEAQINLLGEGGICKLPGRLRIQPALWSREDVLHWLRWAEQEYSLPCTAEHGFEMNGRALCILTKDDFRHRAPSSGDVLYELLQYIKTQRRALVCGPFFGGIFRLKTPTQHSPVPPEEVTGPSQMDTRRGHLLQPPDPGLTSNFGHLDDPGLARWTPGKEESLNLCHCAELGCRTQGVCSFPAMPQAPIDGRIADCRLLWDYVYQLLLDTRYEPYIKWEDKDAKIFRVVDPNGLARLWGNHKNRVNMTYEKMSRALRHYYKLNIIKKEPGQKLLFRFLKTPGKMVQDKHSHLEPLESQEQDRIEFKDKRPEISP
# Outline: as §1
# ELF5 = biological target: T11, ELF5 (Homo sapiens, UniProt Q9UKW6-2 1-255); details: protein: recombinant; tags: N-terminal GST; dsDNA, one strand shown
# T11 sequence: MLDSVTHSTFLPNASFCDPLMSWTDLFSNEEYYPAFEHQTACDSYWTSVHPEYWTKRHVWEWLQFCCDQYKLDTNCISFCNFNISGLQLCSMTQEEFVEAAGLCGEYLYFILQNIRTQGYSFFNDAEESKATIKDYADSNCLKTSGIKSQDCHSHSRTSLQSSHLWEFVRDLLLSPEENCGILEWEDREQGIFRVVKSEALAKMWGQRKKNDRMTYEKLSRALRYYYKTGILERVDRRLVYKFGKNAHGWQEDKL
# Outline: as §1
# ETV3 = biological target: T12, ETV3 (Homo sapiens, UniProt P41162-2 1-143); details: protein: recombinant; tags: N-terminal GST; dsDNA, one strand shown
# T12 sequence: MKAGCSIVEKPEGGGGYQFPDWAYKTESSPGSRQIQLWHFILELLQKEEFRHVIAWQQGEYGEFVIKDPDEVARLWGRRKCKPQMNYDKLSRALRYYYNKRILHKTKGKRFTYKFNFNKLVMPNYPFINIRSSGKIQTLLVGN
# Outline: as §1
# ETV6 = ETV6 (Homo sapiens, UniProt P41212 1-452); details: protein: recombinant; tags: N-terminal GST; dsDNA, one strand shown
# Outline: as §1
# Chain of ETV6 (P41212 whole entry): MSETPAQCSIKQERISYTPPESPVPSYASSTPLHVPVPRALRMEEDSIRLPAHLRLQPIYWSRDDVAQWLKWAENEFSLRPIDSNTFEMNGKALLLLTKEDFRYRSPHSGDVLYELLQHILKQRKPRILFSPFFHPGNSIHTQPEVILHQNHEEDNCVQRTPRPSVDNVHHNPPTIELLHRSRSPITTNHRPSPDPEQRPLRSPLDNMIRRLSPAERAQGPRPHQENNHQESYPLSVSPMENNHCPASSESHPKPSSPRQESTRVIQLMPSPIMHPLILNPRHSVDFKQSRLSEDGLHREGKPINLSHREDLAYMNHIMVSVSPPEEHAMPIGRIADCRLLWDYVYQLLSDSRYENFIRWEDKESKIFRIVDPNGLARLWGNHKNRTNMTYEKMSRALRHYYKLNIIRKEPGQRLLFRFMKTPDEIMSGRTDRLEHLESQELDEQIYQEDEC
# Chain of ELF4 (Q99607 whole entry): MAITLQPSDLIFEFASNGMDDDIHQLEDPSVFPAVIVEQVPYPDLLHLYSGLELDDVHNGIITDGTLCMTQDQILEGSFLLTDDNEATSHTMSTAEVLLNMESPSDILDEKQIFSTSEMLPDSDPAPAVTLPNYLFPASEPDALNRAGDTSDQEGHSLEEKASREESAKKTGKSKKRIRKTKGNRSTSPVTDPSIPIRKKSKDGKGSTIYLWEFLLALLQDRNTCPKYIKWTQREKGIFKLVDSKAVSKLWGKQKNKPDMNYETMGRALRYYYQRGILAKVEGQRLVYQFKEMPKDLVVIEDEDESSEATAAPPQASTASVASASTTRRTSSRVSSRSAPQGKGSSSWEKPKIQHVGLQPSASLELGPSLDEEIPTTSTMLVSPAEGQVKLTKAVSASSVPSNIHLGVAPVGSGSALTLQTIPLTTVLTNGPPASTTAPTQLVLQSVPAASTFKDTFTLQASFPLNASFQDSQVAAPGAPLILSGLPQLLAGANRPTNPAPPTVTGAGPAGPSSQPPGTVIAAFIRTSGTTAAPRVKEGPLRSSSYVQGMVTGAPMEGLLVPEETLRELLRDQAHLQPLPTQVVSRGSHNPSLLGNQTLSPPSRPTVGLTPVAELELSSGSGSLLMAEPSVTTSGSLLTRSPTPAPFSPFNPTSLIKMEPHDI
# Chain of HSF1 (Q00613 whole entry): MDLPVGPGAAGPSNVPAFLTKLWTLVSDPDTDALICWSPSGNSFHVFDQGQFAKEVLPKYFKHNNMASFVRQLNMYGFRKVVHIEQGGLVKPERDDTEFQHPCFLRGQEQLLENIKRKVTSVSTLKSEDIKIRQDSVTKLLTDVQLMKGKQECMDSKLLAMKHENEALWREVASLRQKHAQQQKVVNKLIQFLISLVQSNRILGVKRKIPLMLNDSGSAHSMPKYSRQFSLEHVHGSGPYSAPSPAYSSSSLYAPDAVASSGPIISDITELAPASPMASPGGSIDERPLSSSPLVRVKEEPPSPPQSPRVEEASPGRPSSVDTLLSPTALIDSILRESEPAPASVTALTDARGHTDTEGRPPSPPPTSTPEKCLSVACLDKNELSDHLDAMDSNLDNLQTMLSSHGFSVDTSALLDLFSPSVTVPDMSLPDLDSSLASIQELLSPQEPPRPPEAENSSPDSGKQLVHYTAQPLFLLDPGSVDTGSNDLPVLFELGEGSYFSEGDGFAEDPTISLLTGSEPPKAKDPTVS
# Chain of ETV1 (P50549 whole entry): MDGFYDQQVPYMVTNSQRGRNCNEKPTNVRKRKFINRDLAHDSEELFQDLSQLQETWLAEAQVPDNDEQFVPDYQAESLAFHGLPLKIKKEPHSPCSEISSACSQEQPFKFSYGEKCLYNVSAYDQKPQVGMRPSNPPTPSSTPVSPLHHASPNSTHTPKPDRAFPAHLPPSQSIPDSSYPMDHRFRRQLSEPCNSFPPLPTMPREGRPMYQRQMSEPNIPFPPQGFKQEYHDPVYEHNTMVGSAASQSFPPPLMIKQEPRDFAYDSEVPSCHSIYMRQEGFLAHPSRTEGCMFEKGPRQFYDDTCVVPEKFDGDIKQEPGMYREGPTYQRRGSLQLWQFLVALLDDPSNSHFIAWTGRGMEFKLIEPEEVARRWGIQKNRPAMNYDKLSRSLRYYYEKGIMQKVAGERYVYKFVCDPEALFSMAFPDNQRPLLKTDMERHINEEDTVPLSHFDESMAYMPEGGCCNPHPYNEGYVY
# Chain of ETV5 (P41161 whole entry): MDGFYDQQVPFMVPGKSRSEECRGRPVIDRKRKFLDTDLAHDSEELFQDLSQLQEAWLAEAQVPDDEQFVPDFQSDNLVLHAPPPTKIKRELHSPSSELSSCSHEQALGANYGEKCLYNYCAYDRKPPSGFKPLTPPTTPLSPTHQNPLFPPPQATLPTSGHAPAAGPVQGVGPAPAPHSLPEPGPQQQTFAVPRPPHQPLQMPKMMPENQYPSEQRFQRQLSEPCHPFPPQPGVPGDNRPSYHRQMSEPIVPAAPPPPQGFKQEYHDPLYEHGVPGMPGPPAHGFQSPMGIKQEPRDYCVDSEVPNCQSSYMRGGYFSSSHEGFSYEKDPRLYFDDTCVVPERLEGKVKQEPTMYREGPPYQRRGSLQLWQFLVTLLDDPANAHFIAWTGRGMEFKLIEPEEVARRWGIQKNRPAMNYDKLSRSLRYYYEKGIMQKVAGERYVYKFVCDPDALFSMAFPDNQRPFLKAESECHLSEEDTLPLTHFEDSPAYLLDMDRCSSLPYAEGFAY
# Chain of CRX (O43186 whole entry): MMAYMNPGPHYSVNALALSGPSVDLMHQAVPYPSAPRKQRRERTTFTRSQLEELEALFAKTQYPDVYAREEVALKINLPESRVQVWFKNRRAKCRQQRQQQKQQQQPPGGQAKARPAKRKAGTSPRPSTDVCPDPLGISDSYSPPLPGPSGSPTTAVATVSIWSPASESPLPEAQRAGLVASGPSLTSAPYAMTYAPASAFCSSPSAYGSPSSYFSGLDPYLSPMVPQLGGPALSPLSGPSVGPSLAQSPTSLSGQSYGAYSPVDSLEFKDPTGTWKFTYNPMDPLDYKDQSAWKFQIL
sequence,measurement,setting,value
CTCGTT,binding signal,FEV,"1.22 fold enrichment (6-mer frequency, TF over GST control)"
same,binding signal,ETV5,"1.29 fold enrichment (6-mer frequency, TF over GST control)"
same,binding signal,HSF1,"1.24 fold enrichment (6-mer frequency, TF over GST control)"
same,binding signal,SPIC,"1.37 fold enrichment (6-mer frequency, TF over GST control)"
same,binding signal,ELF4,"1.28 fold enrichment (6-mer frequency, TF over GST control)"
same,binding signal,ELK4,"1.4 fold enrichment (6-mer frequency, TF over GST control)"
same,binding signal,ETV2,"1.36 fold enrichment (6-mer frequency, TF over GST control)"
same,binding signal,ELF3,"1.46 fold enrichment (6-mer frequency, TF over GST control)"
same,binding signal,CRX,"1.1 fold enrichment (6-mer frequency, TF over GST control)"
same,binding signal,ETV1,"1.22 fold enrichment (6-mer frequency, TF over GST control)"
same,binding signal,ERF,"1.4 fold enrichment (6-mer frequency, TF over GST control)"
same,binding signal,ETV3L,"1.43 fold enrichment (6-mer frequency, TF over GST control)"
same,binding signal,ETS2,"1.27 fold enrichment (6-mer frequency, TF over GST control)"
same,binding signal,SPDEF,"1.27 fold enrichment (6-mer frequency, TF over GST control)"
same,binding signal,ETV7,"1.37 fold enrichment (6-mer frequency, TF over GST control)"
same,binding signal,ELF5,"1.44 fold enrichment (6-mer frequency, TF over GST control)"
same,binding signal,ETV3,"1.25 fold enrichment (6-mer frequency, TF over GST control)"
same,binding signal,ETV6,"1.23 fold enrichment (6-mer frequency, TF over GST control)"
